Drawing on PubChem BioAssay AID1508600 (Functional Genomics Laboratory (NCATS/FGL), 2020), this text covers z-score for 108 sequences.

Hit rate of the full screen: of about 53,000 sequences, about 3,700 (7%) were called active. Only a selection was taken, and actives are over-represented in it overall. Unmarked numbers belong to inactive results.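 How the source made its calls: active means gene knockdowns whose robust z-score for IL-1 alpha signal is at least 2 or at most -2, so actives lie on both sides; inactive means the rest.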

The test in a line: Components of the Cytosolic LPS Sensing Pathway: Gene Identification via Genome-wide siRNA Screen.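 Further: robust z of the log signal after scaling to non-targeting control siRNA wells of the plate.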 Conditions: RAW264.7 macrophages, IL-1a HTRF, actives lie on both sides, screened at 100 nM (by protocol), cells primed 5 h with Pam3CSK4 first. Put shortly:
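RAW264.7; siRNA 100 nM final, RNAiMAX, 48h 37 degrees C; Pam3CSK4 5 h; LipidA + TransIT-TKO 24 h; IL-1a HTRF; CellTiter-Glo viability; robust z vs negative-control median.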
Background: TR-FRET usually uses a lanthanide donor and a delayed reading to cut background.
As for GGAGAAGAUGAUUAAGACCTT against Anp32b, the z-score was 0.51.
For GGAGCUCCUGUACGACUAUTT against Kmt5a the value was -1.66.
For GGAGAAAGGAUUGUGUUUGTT against Clec10a the value was 2.2 (active); for GGUUUCUGUUUUGUCACACTT against Slc22a13b, -0.535.
For GGCAAAGAGAUUGACAUUGTT against Kif2c the value was -0.991; for “CCCAACUGUCAAAUAAUCCTT against Eddm3b”, 0.0505; for GGACCACGCAAAAGAAUAUTT against Mtss1, 0.0212.
Take GCGAUGAGACAGAUGUCGATT against Tcof1: the z-score is -0.0757.
For CCAUAUAGCCUCAAAAUCGTT against Acat2 the value was -0.395; for CCCAAGAAUUGGAUUCCAGTT against Lta, -0.528; for GCAAUACCUCAGAAAAAGUTT against Tmem165, -4.14 (active).
To GGUACUGAUUACUCUGUAUTT against Mrps17 belongs -0.388; to GGUGAUAUAGCUAUUUUCUTT against Fbxw11, 0.711.
To GGGCUGCUAUUUUGAUGGUTT against Chrd belongs 0.704; to CCAAAGGUUACCAGGAAGCTT against Pcsk4, 0.124; to GCAUGCGUGAGAAACUGAUTT against Clec2e, -0.152.
On to GGUCAAAUGCACCCGAUUATT against Hoxc10, for which the z-score was 2.44 (active).
GGAAAAUGUUUUACCAAUGTT against Rspry1: the z-score is -0.102.
To GGCCAAUCAAGAUAGCCACTT against Dnajc1 belongs 1.12.
For GGGUAGAAAAGUGCAAUUUTT against Has2 the value was 0.0317; for GGAAGAGGACCAAAGUGCUTT against Pnpla7, 1.75; for GCUUUACCUGCAUAUUCCATT against Nradd, -2.04 (active).
To GGGAAAGAGAAAUUUAAAGTT against Kcne4 belongs 1.3; to CCCAUGGUCACUUAUAUAUTT against Jarid2, 0.109.
For the sequence GGACUUUUUCACUUUCAAATT against Ugt1a5, the z-score was -0.198.
To GGAGGUUUUCCACCACUUGTT against Efcc1 belongs -2.04 (active).
To GGAAAUGAAGAAAAGUGACTT against Stk32a belongs -0.0588; to GCACAGGUUCAAGUGGAACTT against Prnd, -1.41.
To GGUCAGUGGAGCUCUCUAUTT against Fam234a belongs 1.43; to GCAAUUACAGGAGGAAUUATT against Orc3, 2.86 (active); to “GGUUGGUAGGCUUUGGUGUTT against Notum”, 0.657.
GCCCUGGAAAGGAUGUUUGTT against Hba-a1: the z-score is -0.607.
To GGAUCCUCUGGUAAAGGGATT against Gng11 belongs -1.75.
To CCUUAUUUAGCUAAGCAGATT against Ran belongs -2.95 (active); to GCUUCGACAAAAGAAGAUGTT against Ccdc174, -0.373.
As to GCCAGUAGUAGUAGAAUAATT against Gm4841, the z-score was 0.997.
In the case of GGCGGUUCAAAUGUCCUCATT against Fut2, the z-score was -2.02 (active).
For GGAAACCCAAUAUCAAACUTT against Rnf138 the value was 0.252; for CGGAAUGCCAAAGAUGUGGTT against Sult1d1, -0.872.
With “GCAUUUAAGGACCUUGUAATT against Olfr813”, the z-score is -1.5.
For GCAUAGAAACCAUGCACAUTT against Acot2, the z-score was 3.28 (active).
To GGCUUAAAUGCGUUCUACATT against Slc25a3 belongs 0.0986.
To GAACCCUCAUGAGGGUUACTT against C1ql1 belongs 0.177; to GGUGGCACAUAAGAAAUCCTT against Trim66, -1.61.
For GGACAGUUCGUGUUUGGUUTT against Wdfy2 the value was 0.0956; for CCAGAUGCAGUCACAAGUCTT against Klf4, 0.843; for GGCCAUGGAGAACAUAUGCTT against Trpm8, -2.09 (active).
For the sequence GGAAACACCUUUGAGGCUCTT against Kndc1, the z-score was -1.88.
Turning to “GGAGUGUGAUCAAGUUCAUTT against Eya4”, the z-score was 2.16 (active).
Consider GGUUCCUCACAAGCAUUCUTT against Olfr818, for which the z-score was 0.276.
In the case of GGUAGUUAAUCAGUGUAAATT against Rps6kb1, the z-score is 1.1.
For CCUGUGCUCUGAGUUUGGCTT against Tmem270 the value was 0.00319; for GGAAAUGAGACGAAGGAGGTT against Kpna6, -0.642; for CCCGACCACGUGUUUAUUGTT against Tnfsf12, -1.68.
For GGAAGAAGAACUGAAGACATT against Ctnnbl1 the value was 2.22 (active); for GGAUCUUCUUCUAUCAGUCTT against Ncf4, 0.487.
To GCCAAAUUAGCAGCUUGUGTT against Rln3 belongs -0.0674; to GCUUAAGAGAUUCAAAUUGTT against Olfr1317, 0.036.
CCAGACAUGAAACUUGUAUTT against Mms19: the z-score is -0.165.
For the sequence GGCUGAAGCGCAAGAGGAATT against Wdr46, the z-score is 2.68 (active).
To GGCUUCCUUUUUGAAGCUATT against Slc35b4 belongs 0.258; to GGUAGUGAAAAUGAAGAGUTT against Gtf2h1, 0.892.
For GGUUCAAAGUUCUAGCUAATT against Adss the value was -0.25; for CCCUUGAAGAUGAAACCAGTT against Smarca5, -0.277; for CCCUAACUACUUCAUGAAUTT against Paip1, -2.11 (active).
For GGAGCUGAACCUGAGCUAUTT against Tlr9 the value was -0.341; for GGACAAAGUCACAGAGUCCTT against Slc26a5, -2.08 (active).
Regarding GGAUAGACACUAGGAUCCUTT against Pdcd1lg2, the z-score was 0.721.
For CGAGCUGGAUCUGUUUAGATT against Nsmce1 the value was 0.357.
To GGAUGUUGGCAGCCGAACATT against St3gal2 belongs -0.684; to GGAGAGUGCUGUGAAGCCATT against Vegfb, -0.943; to GGAAAGACCACAUUAUUAATT against Orc4, 0.0347.
As for GGAAAACUACCUCUUUUGATT against Cbll1, the z-score is 1.4.
For GCGGAAGUCGACCUUUGAUTT against Cd164 the value was -0.238; for GUGUCCAGUCCUAAAACGATT against Trib3, 1.66.
To GCUACAUGAUUCAGCGGAATT against Itga3 belongs -1.23; to GCCGAGCUCAUCAUCAUGATT against Prss40, 2.5 (active).
To GGAAAGACCAUUCUGUAUUTT against Vps37d belongs -1.54.
GCCCAAGGAGGCAUUGAUATT against Fbxo8: the z-score is -0.653.
To GCACUACCACUGUCAGCAATT against Ldb3 belongs -0.734.
To GCCGAUUCUUCAAUGUGCGTT against Ribc1 belongs -0.242; to GGUCGACAGAUCAAGCCUUTT against Psmb3, -2.18 (active).
To GCAGUCGAAGCACUAAAAATT against Dnaaf2 belongs 0.412.
For GGUAUUUAUCUGAAUCUGATT against Dennd2c, the z-score is 0.668.
Turning to GGAUAAUCAUUCUUGUCACTT against Ptgfr, the z-score was -0.736.
For GCUCUAAACAUGAUUCAAGTT against Akap9 the value was 1.17; for CCUCACUGGUACAAUCCCATT against Tsg101, -0.906.
In the case of GGGUGCAUUUGAGAAGAUCTT against Casd1, the z-score is 4.11 (active).
To GGGUCACGGGAACUCAAAATT against Mlf1 belongs -0.608; to GCUUAUUGAACUAUUGUUGTT against Trpc4, 3.72 (active).
On to CGCACACAGUCGUAUGUACTT against Ryr1, for which the z-score is -1.21.
To GGUACUUUGGAGAUUGUAATT against Rdh14 belongs -0.462.
To GCAAAAGGAAACGAUCUCATT against Fbxo43 belongs -0.302; to CCCAAUAUGUUAGACCCUGTT against Slc16a8, 0.448; to CCAGUUUCAGAUCAGAUUATT against Zfp747, 0.729.
To GGCGGUGUUUUACUACAAGTT against Capn7 belongs 3.99 (active).
As to CCGUACGAUGAUAAUACCATT against Clec4a3, the z-score was 2.29 (active).
Turning to GGAAAAUUCCAGAAACCAUTT against Mettl8, the z-score is 0.608.
To GGAUCUCGAAGUUACUGCATT against Dnajc5b belongs 1.77.
For GGUUUAGGGUCAAGAUAUUTT against Ttf2 the value was -1.39; for GGAAAUUGCUCAAAAAAGGTT against Asb3, 0.725.
For GGAUUCUGGGCUGAAUGGGTT against Pcdh18 the value was -0.491; for GGAUUAAGUGGUCAAAUGATT against Ugt2b36, -0.62; for CGCGUAGAUAAGAAGUAUUTT against Anks1, 0.181.
As for GGAAGCAGCAAAGAAGUUGTT against Olfr1109, the z-score is 0.918.
To CGGUGGCAAAAUGAGAAGUTT against Cd79a belongs -0.142; to GGGCAUGAAAGAAUUCUUATT against D130040H23Rik, -2.83 (active); to GCUAGAGUCCAUAAACAAUTT against Olfr1148, -0.0654.
